Source: PubChem BioAssay AID463173 (ICCB-Longwood Screening Facility, Harvard Medical School, 2010)
Hit rate of the full screen: of about 52,000 compounds, about 4,300 (8.3%) were called active. The list comes from a sample in which actives are over-represented; it also holds similar structures and randomly drawn compounds. A number with no mark means an inactive call. Rule as the data show it: active = survival mostly below about 52% (no sharp cut-off); inactive = mostly above about 56%.

Each molecule was assayed on DeltatarO mutant (assay: growth inhibition of S. aureus wild type versus tarO mutant, primary screen, teichoic acid synthesis inhibitors, RN4220, OD600 (AID 463173)). Settings: OD600, 18 h, active compounds read low, screened at 18.75 µg/mL (by protocol).

| Compound | survival |
| --- | --- |
| CCOc1ccc(C2=NC(c3cccs3)=Nc3ccc(C(C)C)cc3N2)cc1 | 58% |
| CCOc1ccc(N2CC(c3nc4ccccc4n3CCOc3ccc(CC)cc3)CC2=O)cc1 (stereo not given) | 55% (active) |
| CCc1ccc(NCc2cc3cc4c(cc3n(CC(=O)Nc3ccc(Cl)cc3)c2=O)OCO4)cc1 | 135% |
| CCNC(=O)c1ccc(CSc2nc3cccnc3n2Cc2ccc(OC)cc2)cc1 | 0% (active) |
| Cc1coc2c(C)c3oc(=O)c(CC(=O)N4CCCCC4)c(C)c3cc12 | 79% |
| O=C(NC1CCCCCC1)C1c2ccccc2C(=O)N1Cc1ccc(F)cc1 (stereo not given) | 111% |
| CCOC(=O)C1CCC(CN(Cc2c(Cl)cccc2Cl)S(=O)(=O)c2ccc(Cl)cc2)CC1 (stereo not given) | 81% |
| CCCCNC(=O)C(CC)Sc1nnc(-c2ccc(F)cc2)c(-c2ccc(F)cc2)n1 (stereo not given) | 83% |
| COc1c(C)cccc1C(=O)Nc1cccc2ccc(C)nc12 | -1% (active) |
| CCOc1ccc(N(C(=O)Cn2nnc3ccccc32)C(C(=O)NCc2ccccc2)c2ccc(OC)cc2)cc1 (stereo not given) | 52% |
| Cc1oc(-c2cccc(Cl)c2)nc1CN1CCC(C(=O)NCCCN2CCN(c3cccc(Cl)c3)CC2)CC1 | 63% |
| CCc1ccc(S(=O)(=O)N(C(C)=O)c2ccc3oc4c(c3c2)CCCC4)cc1 | 146% |
| CCc1ccc(NC(=O)CC2C(=O)N(c3ccc(Cl)cc3)C(=O)N2Cc2ccco2)cc1 (stereo not given) | 91% |
| CCCN(C(=O)c1coc(=O)c2ccccc12)c1ccccc1C | 56% (active) |
| O=C(Nc1c(C(=O)N2CCN(c3ccccc3F)CC2)oc2ccccc12)c1ccco1 | 69% |
| Clc1ccc2nc(NCc3ccccc3)c3nncn3c2c1 | 96% |
| COc1ccccc1/C=C/c1nc(C#N)c(N2CCN(C)CC2)o1 | 92% |
| CCOC(=O)c1sc(NC(=O)C2c3ccccc3Oc3ccccc32)c(C(=O)OCC)c1C | 124% |
| COc1cc(NC(=O)CC2C(=O)N(c3cccc(C)c3)C(=O)N2Cc2cccs2)cc(OC)c1 (stereo not given) | 66% |
| O=C(NCCCN1CCN(c2ccccc2)CC1)c1nnc(Cc2c(F)cccc2Cl)o1 | 71% |
| Cc1c(C(=O)N2CCC(C)CC2)c(S(=O)(=O)NCc2ccccc2)c(C)n1C | 66% |
| CC1CCC2C(C1)Nc1c(C(=O)O)cccc1C2(C)C (stereo not given) | 40% (active) |
| CCOc1ccccc1NS(=O)(=O)c1c(C)nc2sccn2c1=O | 63% |
| CCCCC(=O)Nc1cc2nn(-c3ccc(OCC)cc3)nc2cc1C | 70% |
| Oc1ccc(-c2nc3ccc(Cl)cn3c2Nc2ccc(Cl)cc2)cc1 | 16% (active) |
| Cc1cccc(Cn2c(SCc3ccc(C(=O)NC4CCCCC4)cc3)nc3ccncc32)c1 | 75% |
| O=C(Nc1nnc(S(=O)(=O)N2CCCc3ccccc32)s1)c1ccc(Cl)cc1 | 15% (active) |
| CC(C)Nc1c(-c2ccccc2)nc2ccccn12 | 105% |

| Compound | survival |
| --- | --- |
| CCc1ccc(NCc2cc3ccc(OC)cc3n(CC(=O)Nc3ccc(F)cc3F)c2=O)cc1 | 79% |
| COc1ccc2oc(=O)c(-c3nc(-c4ccc(C)c(C)c4)cs3)cc2c1 | 91% |
| Cn1c2c(c(=O)n(C)c1=O)C(c1ccccc1[N+](=O)[O-])CC(=O)N2 (stereo not given) | 93% |
| CC(=O)Nc1c(C)nn(-c2ccccc2)c1N1CCC(C(=O)Nc2cc(F)ccc2F)CC1 | 79% |
| CCN(C(=O)c1ccco1)c1nnc(Cn2nnc3ccccc32)s1 | 91% |
| CCC1CN(C(=O)Nc2cccc3c2CCCC3)c2cc(C)ccc2O1 (stereo not given) | 49% |
| Cc1ccc(S(=O)(=O)N(CCc2ccccc2)CC(=O)Nc2ccc(Br)cc2)cc1 | 75% |
| CCOC(=O)c1c(C)c(C(=O)NCCc2ccc(OC)cc2)c(C)n1C | 99% |
| COc1cccc(NC(=O)C(=O)NCC(c2ccc3c(c2)OCO3)N2CCOCC2)c1 (stereo not given) | 49% |
| O=C(Cc1cccs1)NC1CC(=O)N(c2ccccc2)C1 (stereo not given) | 88% |
| COc1ccc(CN2CCc3c(c(=O)n4ncc(C(=O)N5CCN(c6ccccc6F)CC5)c4n3C)C2)cc1 | 88% |
| COc1cccc(C2C=C(c3ccccc3)Nc3c(C(=O)Nc4ccccc4)cnn32)c1OC (stereo not given) | 13% (active) |
| Cc1ccc(NC(=O)CN2CCSc3ccc(S(=O)(=O)N4CCCC4)cc32)cc1 | 77% |
| CCOc1ccc(NC(=O)N2CCC(CN3CCC(C)CC3)CC2)cc1 | 117% |
| CC(=O)c1ccc(NC(=O)CSc2nc(C3CCCC3)nc3c2c(=O)n(C)c(=O)n3C)cc1 | 78% |
| N#Cc1cccc(NC(=O)C2CCN(c3nc(-c4ccc(Cl)cc4)no3)CC2)c1 | 82% |
| CCCCc1nn2c(=O)cc(COC(=O)c3cccc(Cl)c3)nc2s1 | 67% |
| Cc1ccc2cccc(NC(=O)C(C)Oc3ccc(Cl)cc3Cl)c2n1 (stereo not given) | -2% (active) |
| Cc1cccc(CSc2ccc3nnc(CCNS(=O)(=O)c4ccccc4)n3n2)c1 | 68% |
| O=S(=O)(NCC(c1cccs1)S(=O)(=O)c1ccccc1)c1ccc(F)c(C(F)(F)F)c1 (stereo not given) | 92% |
| CCC(=O)N1CCc2cc(Br)cc(S(=O)(=O)N3CCCC(C(=O)Nc4ccc(OC)cc4OC)C3)c21 (stereo not given) | 65% |
| CC(NC(=O)c1ccc2c(c1)N(Cc1cccc(F)c1)C(=O)c1ccccc1S2)c1ccccc1 (stereo not given) | 89% |
| CCOC(=O)c1c(-c2ccccc2)oc2ccc(NS(=O)(=O)c3cc(C)c(C)cc3C)cc12 | 63% |
| CCc1ccc(NCc2cc3cc4c(cc3n(CC(=O)Nc3ccccc3Cl)c2=O)OCO4)cc1 | 73% |
| COc1ccc(CCCc2nnc(SCC(=O)Nc3ccc(Cl)cc3)o2)cc1 | 92% |
| Cc1ccc(NC(=O)C(C)Sc2nnc(C3CCCCC3)n2C)cc1 (stereo not given) | 109% |
| CCOC(=O)c1cccc(Nc2ccc3cc(S(=O)(=O)N4CCCCC4)ccc3n2)c1 | -1% (active) |
